Screens from PubChem.
Rab9 prom act – activates the Rab9 promoter; hit rate 2.8% among 320,000; Huh7 Rab9 promoter-luciferase reporter, luminescence, 24 h; Potency, µM (titrated, usually from 9.22 µM), hits mostly activators; note: nearly all actives have a fitted effect of over 60% in size
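Cells were plated at 1500 per well in reduced-serum medium with 10% FBS and left 2 h. Compound in DMSO was then added for 24 h at 37 °C. Reporter signal was read by luminescence after 10 min with luciferase detection reagent.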
SMN2 splice up – enhancers of SMN2 splice variant expression | HEK293 SMN2-luciferase splicing reporter, luminescence, 30-36 h | Potency, µM (series often up to 46.1 µM), actives largely listed as activators | hit rate 2.8% among 210,000; note: nearly all actives have a fitted effect of over 55% in size
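HEK293 cells carry an SMN2 minigene-luciferase reporter in which exon 7 inclusion puts luciferase in frame. Cells were seeded at 2000 cells/well, attached for 10-12 hours, then exposed to compounds for 30-36 hours at 37C before ONE-Glo luminescence.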
FLuc counter – counter-screen for miR-21 project: firefly luciferase inhibitors or activators. P08659. purified FLuc, Km substrates, luminescence inhibition. Potency, µM (titrated, usually from 57.5 µM), usual class: inhibitors. hit rate 6.9% among 360,000; note: nearly all actives have a fitted effect of over 55% in size
Target sequence (P08659 whole entry, looked up): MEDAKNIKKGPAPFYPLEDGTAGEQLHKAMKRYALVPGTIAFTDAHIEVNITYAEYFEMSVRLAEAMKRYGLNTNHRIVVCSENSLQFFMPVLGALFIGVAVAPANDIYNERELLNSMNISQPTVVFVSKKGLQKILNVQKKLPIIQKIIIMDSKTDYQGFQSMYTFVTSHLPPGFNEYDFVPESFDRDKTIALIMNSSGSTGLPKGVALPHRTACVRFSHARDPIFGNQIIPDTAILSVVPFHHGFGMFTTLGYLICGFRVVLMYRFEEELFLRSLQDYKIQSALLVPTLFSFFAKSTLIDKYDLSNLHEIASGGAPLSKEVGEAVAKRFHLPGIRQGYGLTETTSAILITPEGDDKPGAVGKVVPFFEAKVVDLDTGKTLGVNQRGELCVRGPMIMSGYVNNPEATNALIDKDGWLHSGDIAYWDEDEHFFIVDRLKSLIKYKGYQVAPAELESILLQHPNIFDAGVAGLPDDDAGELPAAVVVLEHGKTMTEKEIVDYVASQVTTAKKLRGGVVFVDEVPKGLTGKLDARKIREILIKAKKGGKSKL
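Biochemical qHTS of compounds, final roughly 60 µM downward over six points, against 10 nM purified firefly luciferase using Km concentrations of substrates (10 uM D-luciferin, 10 uM ATP) in Tris acetate pH 7.5 buffer; luminescence output.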
ELG1 genotoxic – inducers of genotoxicity in HEK293T ELG1-luciferase cells; HEK293T ELG1-luciferase reporter, luminescence, 16 h; Potency, µM (series often up to 46 µM), actives largely listed as activators; hit rate 1.3% among 330,000; note: nearly all actives have a fitted effect of over 60% in size
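Genotoxicity was scored as increased ELG1-luciferase reporter signal, measured by ONE-Glo luminescence (30 min, room temperature). Compound or vehicle exposure of the HEK293T reporter cells lasted 16 hr at 37°C.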
KinaseGlo FLuc – blocks Kinase-Glo luciferase, a counter-screen artifact | Potency, µM (series often up to 38.3 µM), most hits filed as inhibitors | hit rate 0.28% among 200,000 | AID 1379 | Kinase-Glo luciferase, ATP luminescence, 8 min | Q27757; note: nearly all actives have a fitted effect of over 60% in size
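Light output from Kinase-Glo luciferase with luciferin and 10 uM ATP in 50 mM imidazole pH 7.2, KCl, MgCl2, Tween 20, BSA; compound pin-delivered, 8-min ambient incubation, then luminescence read.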
NPC1 promoter act – activates the NPC1 promoter; hit rate 2.4% among 320,000; Potency, µM (series often up to 9.22 µM), actives largely listed as activators; AID 485313; Huh7 NPC1 promoter luciferase reporter, 24 h; note: nearly all actives have a fitted effect of over 60% in size
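Quantitative HTS used a cell-based reporter: Huh7 cells stably bearing the NPC1 promoter upstream of luciferase were treated with compounds for 24 h, and promoter activation was read as luminescence.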
Numbers stand for hits; [ ] = another dose, or the depositor's remark. This is a sample that favours compounds with a hit; in the whole collection about 7.4% have one here. Calls come from the whole dose curve; as a rule, active = well fitted curve in the direction sought with a large enough effect; inconclusive = small, poorly fitted or top-dose-only effect, or another doubt; inactive = no such curve, though single readings can be large; an effect the other way counts as inactive or inconclusive.

Results for CC1CCN(c2ccc(NC(=S)NC(=O)c3ccco3)cc2)CC1 ?
Rab9 prom act: inconclusive; SMN2 splice up: inactive; FLuc counter: 12µM; ELG1 genotoxic: inactive; KinaseGlo FLuc: inactive; NPC1 promoter act: inactive

Results for Cc1c([N+](=O)[O-])c(C(=O)N2CCCC2)nn1C ?
Rab9 prom act: inactive; SMN2 splice up: inactive; FLuc counter: inactive; ELG1 genotoxic: inactive; KinaseGlo FLuc: inactive; NPC1 promoter act: inactive

Results for O=Cc1ccccc1OCc1ccc2c(c1)OCO2 ?
Rab9 prom act: inactive; FLuc counter: 1.3µM; ELG1 genotoxic: 13µM; NPC1 promoter act: inactive

How did COC1C=CO[C@@]2(C)Oc3c(C)c(O)c4c(O)c(c5c(nc6cc(C)ccn65)c4c3C2=O)NC(=O)/C(C)=C\C=CC(C)C(O)[C@@H](C)C(O)C(C)[C@@H](OC(C)=O)C1C (some centres not stated) do in these assays?
SMN2 splice up: inactive; KinaseGlo FLuc: inactive

What do the screens show for `Cc1ccc(CNC(=O)C2CN(S(C)(=O)=O)c3cc(Cl)ccc3O2)cc1` (configuration not stated)?
Rab9 prom act: inactive; SMN2 splice up: inactive; FLuc counter: inactive; ELG1 genotoxic: inactive; KinaseGlo FLuc: inactive; NPC1 promoter act: inactive

How did COc1ccc(CN=C(Nc2ccccc2)SC2CC(=O)NC2=O)cc1 (configuration not stated) do in these assays?
Rab9 prom act: inconclusive; FLuc counter: 6.7µM; ELG1 genotoxic: inconclusive; KinaseGlo FLuc: inactive; NPC1 promoter act: inconclusive

What do the screens show for `COc1ccc(-n2c3c(cc(-c4nc(-c5ccc(Cl)cc5)cs4)c2=O)C(=O)CC(C)(C)C3)cc1`?
SMN2 splice up: inactive; FLuc counter: inactive

Results for CCCC(=O)c1ccc(N2CCCCCC2)c(F)c1 ?
Rab9 prom act: 3.5µM; SMN2 splice up: inactive; FLuc counter: 8.5µM; ELG1 genotoxic: inconclusive; KinaseGlo FLuc: inactive; NPC1 promoter act: 3.2µM

How did Clc1ccccc1-c1nc(-c2cccnc2)no1 do in these assays?
SMN2 splice up: 11µM; FLuc counter: 3µM; KinaseGlo FLuc: inactive

Results for C/C(=N\Nc1ccc([N+](=O)[O-])cc1)c1ccc(N2CCOCC2)cc1 ?
Rab9 prom act: inactive; FLuc counter: 8.5µM; ELG1 genotoxic: inactive; NPC1 promoter act: inactive

Results for CCOc1ncccc1C(=O)N(CC)CC(=O)NCc1ccc(Cl)cc1 ?
Rab9 prom act: inactive; FLuc counter: inactive; ELG1 genotoxic: inactive; NPC1 promoter act: inactive

How did Cc1ccc(C(=O)N/N=C/c2cn(Cc3ccccc3)c3ccccc23)cn1 do in these assays?
Rab9 prom act: inactive; FLuc counter: 12µM; ELG1 genotoxic: inactive; NPC1 promoter act: inactive

How did COc1cc(/C=N\NC(=O)c2ccc(-c3ccccc3)cc2)cc(OC)c1O do in these assays?
Rab9 prom act: inactive; FLuc counter: 9.5µM; ELG1 genotoxic: inactive; NPC1 promoter act: inactive

Results for COc1cccc(C=Nc2ccccc2C(=O)Nc2nccs2)c1OC ?
Rab9 prom act: inactive; SMN2 splice up: inactive; FLuc counter: inactive; ELG1 genotoxic: inconclusive; KinaseGlo FLuc: inactive; NPC1 promoter act: inactive

What do the screens show for `CCC(=O)Oc1ccc(NC(=O)c2ccco2)cc1`?
Rab9 prom act: inactive; SMN2 splice up: inactive; FLuc counter: 12µM; ELG1 genotoxic: inactive; KinaseGlo FLuc: inconclusive; NPC1 promoter act: inactive

How did COc1ccccc1C(=O)NC(CCSC)C(=O)NNC(=O)c1ccccc1O (configuration not stated) do in these assays?
Rab9 prom act: inactive; FLuc counter: inconclusive; ELG1 genotoxic: inactive; NPC1 promoter act: inactive

Results for COc1ccc(-c2nc(CC(=O)O)cs2)cc1OC ?
Rab9 prom act: inactive; SMN2 splice up: inactive; FLuc counter: inactive; ELG1 genotoxic: inactive; KinaseGlo FLuc: inactive; NPC1 promoter act: inactive

What do the screens show for `O=C(O)CSc1nc(-c2ccccc2)nc2c1oc1ccccc12`?
Rab9 prom act: inactive; SMN2 splice up: inactive; FLuc counter: 21µM; ELG1 genotoxic: inactive; KinaseGlo FLuc: inactive; NPC1 promoter act: inactive

Results for CCC(=O)N1CCc2cc(Br)cc(S(=O)(=O)CCC(=O)N3CCN(c4ccc(OC)cc4)CC3)c21 ?
SMN2 splice up: inactive; FLuc counter: inactive

Results for CC[C@@H]1OC(=O)[C@H](C)[C@H](O[C@@H]2C[C@](C)(OC)[C@H](O)[C@H](C)O2)[C@H](C)[C@H](O[C@@H]2O[C@@H](C)C[C@@H](N(C)C)[C@@H]2O)[C@](C)(O)C[C@H](C)C(=O)[C@H](C)[C@H](O)[C@]1(C)O ?
SMN2 splice up: inactive; KinaseGlo FLuc: inactive

Results for Brc1ccc(/C=N/Nc2ccc3ccccc3n2)cc1 ?
Rab9 prom act: 2.5µM; SMN2 splice up: inconclusive; FLuc counter: 3µM; ELG1 genotoxic: inconclusive; KinaseGlo FLuc: inactive; NPC1 promoter act: 3.5µM

How did COCCCNC(=O)c1c(-c2ccccc2)c(-c2ccccc2)nn(C)c1=O do in these assays?
SMN2 splice up: inactive; FLuc counter: inactive

What do the screens show for `CCOCCCNC(=O)c1ccc2c(c1)OCO2`?
Rab9 prom act: inconclusive; SMN2 splice up: 14µM; FLuc counter: inconclusive; ELG1 genotoxic: inactive; KinaseGlo FLuc: inactive; NPC1 promoter act: inactive

What do the screens show for `COc1ccccc1OCCn1c(=O)sc2ccccc21`?
Rab9 prom act: inactive[1.84 µM]; SMN2 splice up: inactive; FLuc counter: inconclusive; ELG1 genotoxic: inconclusive; KinaseGlo FLuc: inactive; NPC1 promoter act: inactive

Results for Cc1ccccc1-c1nc2ccccc2o1 ?
Rab9 prom act: inactive; SMN2 splice up: inactive; FLuc counter: 8.49µM; ELG1 genotoxic: inactive; KinaseGlo FLuc: inactive; NPC1 promoter act: inactive

How did Cc1cc(C(=O)COC(=O)CN(C)S(=O)(=O)c2ccc(Cl)cc2)c(C)n1CC1CCCO1 (configuration not stated) do in these assays?
Rab9 prom act: inactive; SMN2 splice up: inactive; FLuc counter: 19µM; ELG1 genotoxic: inactive; KinaseGlo FLuc: inactive; NPC1 promoter act: inactive

How did O=C(NCCO)Nc1ccc2nsnc2c1 do in these assays?
Rab9 prom act: inactive; SMN2 splice up: inactive; FLuc counter: inactive; ELG1 genotoxic: inactive; KinaseGlo FLuc: inactive; NPC1 promoter act: inactive

What do the screens show for `c1ccc(Nc2nnc(-c3cccc4ccccc34)o2)cc1`?
Rab9 prom act: inconclusive; FLuc counter: 2.1µM; ELG1 genotoxic: inconclusive; NPC1 promoter act: inactive

Results for O=C(C1CC(=O)N(c2ccccc2)C1)N1CCN(c2ccccc2F)CC1 (configuration not stated) ?
Rab9 prom act: inactive; FLuc counter: inactive; ELG1 genotoxic: inactive; NPC1 promoter act: inactive

What do the screens show for `c1cc2c(cc1C1=NNC(=NC3CC3)SC1)OCCO2`?
Rab9 prom act: 0.0013µM; SMN2 splice up: inactive; FLuc counter: 0.24µM; ELG1 genotoxic: inconclusive; KinaseGlo FLuc: 2.2µM; NPC1 promoter act: 0.0003µM

Results for O=C(N/N=C/C(Cl)=C/c1ccccc1)c1ccco1 ?
Rab9 prom act: 1.4µM; FLuc counter: 5.4µM; ELG1 genotoxic: inconclusive; KinaseGlo FLuc: inactive; NPC1 promoter act: 2.2µM
